From the OligoGym collection

Molecular target: MAN1C1
Assay: pooled miR-30 sensor sort-seq; sequence = guide strand
Details: shRNA
Also: reference of the scale not given here.

| Sequence | sensor-assay potency score (higher = more potent) |
| --- | --- |
| TTAGCCTCCATATCTGTCTTGC | -0.298 |
| TAACGCTTATAGCTCTGCCAAG | -1.49 |
| TTATTCGGAACACCTCTTCTCC | -0.384 |
| TATGACTCGTGACACGTCTTGG | -0.605 |
| TTCGGAACACCTCTTCTCCTGT | -0.298 |
| TTGAGAACAGTCTCAAATCCTG | -0.222 |
| TTTGTGTGTGTGCAAACACTGG | -1.13 |
| TAGAAAGAAGCTCTGCTGCTTG | 0.252 |
| TTGTGTGTGTGCAAACACTGGG | 0.0469 |
| AATTGTGACAAAACTAAACTGT | 0.356 |
| TTGAACATAGGGTCAGTGTTGG | -0.0716 |

Molecular target: MANEAL
Assay: as above
Details: shRNA

| Sequence | sensor-assay potency score (higher = more potent) |
| --- | --- |
| TACCACGAGTAGTAGAAGGCGT | -0.339 |
| AAGTTCTTCACAGCTTTCCAGT | -0.845 |
| TTTGATGAAGTGCTCCGCCCAG | -0.378 |
| ATAGTACTTGCCATTGACCCTG | -0.405 |
| TAGCTGGCCGAGATCTTGGGGT | -1.02 |
| TAGTACTTGCCATTGACCCTGT | -0.0343 |
| TTGATGAAGTGCTCCGCCCAGC | -0.595 |
| ATGAACATGAGGTTGTTGGCAT | 0.179 |
| TTGTGGTTGTTCCAGGGCCGAA | -1.8 |
| TTCTCTTTGATGAAGTGCTCCG | -0.00624 |
| ATGCTGGTGTCTATGTAGCCAG | -1.86 |
| TAGAAGGCGTGCAGGTCCGAGT | -1.05 |

Molecular target: MAP4K4
Assay: as above
Details: shRNA

| Sequence | sensor-assay potency score (higher = more potent) |
| --- | --- |
| TACATCATCATGGACAATCATG | -1.13 |
| TTCTCTTTCAACTCTCCTCTTT | -0.401 |
| TTGCCTTTTATATTCTTCCTGC | -0.0293 |
| TAGATCACTTTCAACCTCTGGC | 0.492 |
| TTGTATTTACGAATCTCCGGGG | -0.365 |
| TAGAACTACATCCTTGGTGATC | -1.1 |
| TTTGATGCTACACTGGATCATA | -0.597 |
| TTGACCACTGAGCCTTTCCGGG | -1.11 |
| TTCTTGTTCTCTCCTTCGCTGT | -0.84 |
| TTATAGACTTGTCCATAGGTGC | -0.62 |
| TTTGTTGAAATCGTCTTCGGTT | 0.0416 |
| TAGACTTGTCCATAGGTGCCAT | -0.0714 |

Molecular target: MAPK4
Assay: as above
Details: shRNA

| Sequence | sensor-assay potency score (higher = more potent) |
| --- | --- |
| TGAACTTGAACAGCTCACCCTG | -0.313 |
| TTAGTAGTTATAACAATTCCTC | -0.514 |
| TTCTTCACAGCGACCTTCCGGC | 0.22 |
| TTAAAGAAAAAACAAAACCCAA | -1.11 |
| TACCACTTTGTTACCAACCCTT | -0.102 |
